Screens deposited in PubChem BioAssay by National Center for Advancing Translational Sciences (NCATS).
D2 antagonist = antagonizes the human D2 dopamine receptor; inhibition, % at 10 µM; HEK293 TREx D2 cells, calcium flux, dopamine EC80; P14416; 2% of 340,000 active; in the data active means inhibition above about 30%; inactive means below that, where a call was filed; further: 0% is about no effect
Target sequence (P14416 whole entry, looked up): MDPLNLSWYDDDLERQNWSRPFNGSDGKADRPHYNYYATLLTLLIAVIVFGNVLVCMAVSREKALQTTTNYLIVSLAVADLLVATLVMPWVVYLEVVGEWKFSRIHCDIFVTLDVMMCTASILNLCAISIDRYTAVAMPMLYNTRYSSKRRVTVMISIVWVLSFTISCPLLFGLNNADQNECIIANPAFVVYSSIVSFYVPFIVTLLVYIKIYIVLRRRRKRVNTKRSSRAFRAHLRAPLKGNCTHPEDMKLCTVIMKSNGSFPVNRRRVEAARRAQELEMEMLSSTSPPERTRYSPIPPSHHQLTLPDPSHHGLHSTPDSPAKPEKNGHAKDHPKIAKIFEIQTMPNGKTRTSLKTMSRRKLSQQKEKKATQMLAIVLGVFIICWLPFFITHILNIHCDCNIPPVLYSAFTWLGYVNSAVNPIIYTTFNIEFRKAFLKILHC
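Tetracycline-induced HEK293 TREx cells expressing D2 receptor forced-coupled to calcium signalling, loaded with no-wash calcium dye. Compounds added and calcium flux read 180 s, then dopamine added at EC80 and read a further 180 s.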
D2 ag-1 = D2 dopamine receptor (human) agonism; 0.53% of 340,000 active; activation, % at 2 µM; HEK293 T-REx D2 cells, calcium flux agonist mode; AID 485358;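 active means activation over 3 SD above normal in the single-dose calcium agonist read, cut at about 30% in these data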; further: 0% is about no effect
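HEK293 Trex D2 cells, tetracycline-induced, o/n 30 C 5% CO2; no-wash Ca dye, RT 30–90 min; 10-cycle baseline, 23 nl cpd added, kinetic Ca read 180 s; agonist hits = positive Ca response.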
D2 PAM-1 = positively modulates the human D2 dopamine receptor allosterically; HEK293 T-REx D2, calcium flux, EC20 dopamine potentiation; 0.34% of 340,000 active; potentiation, % at 10 µM; P14416; AID 485347;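 active means potentiation over 3 SD above the plate norm, cut at about 30% in these data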; further: 0% is about no effect
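Tetracycline-induced HEK293 T-REx cells force-coupled to calcium signalling expressed D2; compounds were pin-added after a 10 s baseline, read kinetically 180 s, then an EC20 dopamine challenge followed with a further 180 s calcium read.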
D2 ag-2 = activates the human D2 dopamine receptor; activation, % (no concentration beside the values); AID 624465; 0.084% of 360,000 active; P14416; DiscoveRx PathHunter D2 beta-arrestin, luminescence, 90 min; 100% = 57 uM dopamine signal; in the data active means activation above about 40%; inconclusive means between about 15% and that limit
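DiscoveRx PathHunter D2 beta-arrestin cells (2,100/well) attached overnight, then compound-stimulated 90 min at 37 C in HBSS/10 mM HEPES/0.1% Tween-20 buffer; beta-galactosidase complementation read by luminescence after 1 h at ambient temperature. Dopamine 57 uM final (EC100) as control.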
D2 PAM-2 = human D2 receptor positive allosteric modulation; P14416; DiscoveRx D2 beta-arrestin cells, luminescence, 90 min; 100% = 57 uM dopamine signal; potentiation, % (concentration not given with the values); 0.23% of 360,000 active; in the data active means potentiation above about 50%; inconclusive means mostly about 30% to 49%
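PathHunter beta-arrestin assay in DiscoveRx D2 cells. Compounds were added with an EC20 of dopamine (50 nM final) for 90 min at 37 deg C. Luminescence was read 1 h after detection reagent, with 57 uM dopamine as the EC100 control.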
* hit, by the source's call; ? = inconclusive; nt = no result shown; ! = not confirmed by another sample. This is a sample that favours compounds with a hit; in the whole collection about 2.4% have one here.

SMILES	D2 antagonist	D2 ag-1	D2 PAM-1	D2 ag-2	D2 PAM-2
CCOc1ccc(-n2c(Cc3cc(=O)[nH]c(=O)[nH]3)nnc2SCC)cc1	40*	0	-2	-4	-11
CC1CCc2nc(NC(=O)CN3CCN(c4ccccc4)CC3)sc2C1 (stereo not drawn)	-6	1	9	-3	-5
CC(=O)N1CCN(C(=S)c2ccc([N+](=O)[O-])cc2)CC1	48*	0	-16	-5	1
COc1ccccc1-c1cc(C(=O)NCc2ccccc2)no1	81*	0	-26	1	-20
O=C(CCN1CCC(c2ccccc2)C1)c1ccc2c(c1)OCCO2 (stereo not drawn)	87*	14	-31	-7	-38
CCCCN1CCc2nc(N3CCN(c4ncccn4)CC3)ncc2C1	nt	nt	-23	nt	nt
NS(=O)(=O)c1ccc(CCNC(=O)C2CCN(S(=O)(=O)c3ccccc3)CC2)cc1	-11	-1	7	-3	-3
COc1ccc(OC)c(/C=C(\C#N)c2nc(-c3ccc(F)cc3)cs2)c1	nt	0	23	nt	nt
O=C(Cn1nc(C(F)(F)F)c2c1CCCC2)Nc1ccc2c(c1)OCO2	-6	1	32*	-4	-12
COC(=O)/C=c1/s/c(=C(/C#N)C(=O)N2CCCCC2)n(-c2ccccc2)c1=O	-13	1	-2	-5	-6
CN(c1ccc(C(=O)NCC2CCCO2)cc1)S(=O)(=O)c1ccc(Cl)cc1 (stereo not drawn)	nt	nt	nt	0	-13
O[C@@H]1CN(Cc2cccs2)[C@@H](c2ccccc2)C[C@H]1n1cc(-c2ccc(F)cc2)nn1	nt	nt	nt	-11	-6
CCOc1ccc(Cc2onc3c2C(=O)CCC3)cc1OCC	4	4	-7	-3	-3
CNCCCC1c2ccccc2C=Cc2ccccc21	75*	3	-26	2	-27
O=C(c1ccc(-c2ccccc2)cc1)N1CCN(Cc2ccccn2)CC1	nt	nt	nt	-2	-1
CC1=CC(=O)CC2C1(C)CCC(C)C2(C)CCC(C)CC(=O)O (stereo not drawn)	32*	0	2	2	-18
CC(O)CNCCNCc1c(OCc2ccccc2)ccc2ccccc12 (stereo not drawn)	-7	-1	32*	-2	-28
Cc1ccc(C(=O)NCCN2CCCC2)cc1	8	0	-31	-3	-17
COc1ccc(N2CCN(c3csc4ccccc4c3=O)CC2)cc1	nt	0	20	nt	nt
O=C(Nc1ccccn1)c1ccc2c(c1)S(=O)(=O)c1ccccc1C2=O	-8	2	13	1	-1
CCC(Sc1nc2cc(OC)c(OC)cc2c(=O)n1Cc1ccc(OC)cc1)C(=O)NCCOC (stereo not drawn)	-1	0	31*!	-2	-2
COC(=O)c1cc(C(=O)OC)cc(-n2c(C)cc(C(=O)CC#N)c2C)c1	33*	0	13	-2	-1
COc1ccccc1CN1CCN(Cc2ccc3ccccc3c2)CC1	68*	1	-28	-8	-10
O=C(Cc1csc(Nc2nc(=S)[nH]c3ccccc23)n1)NCc1ccc(Cl)cc1	10	0	-16	0	-1
Cc1cccc(C(=O)NNC(=O)c2csc(N3CCOCC3)n2)c1C	16	0	5	-4	15
SMILES	D2 antagonist	D2 ag-1	D2 PAM-1	D2 ag-2	D2 PAM-2
CC(=O)c1ccc(NC(=S)N2CCC(Cc3ccccc3)CC2)cc1	32*	-1	-6	-3	-12
O=C(OCc1cn([C@H]2C[C@H](c3ccc(Cl)cc3)N(CC3CCCCC3)C[C@@H]2O)nn1)c1ccccc1	nt	nt	nt	-8	-2
O=C(NCc1cccnc1)c1cc(C2CCCCN2C(=O)c2cccs2)on1 (stereo not drawn)	nt	nt	nt	-4	1
NC(=O)c1noc(C(=O)N(CC(=O)NC2CCCC2)Cc2ccc3c(c2)OCO3)c1N	37*	1	-3	-1	-10
CC(=O)N1Cc2ccccc2C(C)CC12CCCC2 (stereo not drawn)	31*	-1	-3	-5	0
COc1cc(C(=O)O/N=C(\N)c2cccc([N+](=O)[O-])c2)cc(OC)c1OC	2	0	15	?	55*
CN1CCC(NC(=O)c2cccc(Oc3ccccc3)c2)CC1	70*	-1	-8	-4	-38
COc1ccccc1/C=C1\SC(=S)N(Nc2nc(C)cc(C)n2)C1=O	-13	0	3	-2	-15
COc1ccc([N+](=O)[O-])cc1NC(=O)Cn1ccsc1=N	31*	1	-19	4	-44
Cc1cc(C)n(-c2ccc(C(=O)OCC(=O)N(CC(C)C)C3CCS(=O)(=O)C3)cc2)n1 (stereo not drawn)	51*	-1	-2	-1	5
C[C@@H]1CC2OC(=O)[C@@]3(C)C(=O)CC[C@@](C)(C23)[C@@]1(O)CCc1ccoc1 (stereo partly drawn)	30*	0	-13	-1	1
Cc1ccc(C(=O)Nc2sc3c(c2C(=O)O)CCCCC3)o1	32*	1	3	-1	4
CSc1ccc2c(c1)C(N1CCN(C)CC1)Cc1ccc(F)cc1S2 (stereo not drawn)	nt	nt	nt	0	-12
COc1ccc(OCc2cc(C(=O)NC(C)Cc3ccccn3)no2)c(Cl)c1 (stereo not drawn)	33*	-1	-7	9	-12
Cc1ccc(-c2cc(C(=O)O)c3ccccc3n2)s1	34*	0	-8	-3	-13
Cc1ccc[n+](CC(=O)N2CCCc3ccccc32)c1	31*	1	-16	3	-12
Cc1cccc(OCC(=O)O/N=C(\N)Cc2ccc(Cl)cc2)c1	-2	1	33*	2	-10
O=C(N/N=C/c1ccc(OC(F)F)cc1)c1ccc(Br)cc1	31*	-1	-20	0	-31
Cc1cnc(CN2CCCC(C(=O)c3ccc4c5c(cccc35)CC4)C2)[nH]1 (stereo not drawn)	7	-1	-32	-4	-16
Cc1c(C(=O)Nc2ccc(C(C)C)cc2)sc2nc[nH]c(=O)c12	nt	nt	11	nt	nt
Cc1cccc(Cn2cccc2CNS(=O)(=O)c2ccc(C)c(C)c2)c1	nt	2	-4	nt	nt
CCNC(=O)C1CCCN(C(=O)c2ccc(F)c(Cl)c2)CC1 (stereo not drawn)	nt	nt	nt	-4	-3
CCOc1cc(/C=C2\SC(=S)N(C(C(=O)O)c3ccccc3)C2=O)ccc1O (stereo not drawn)	-8	0	12	-11	-20
C=CCn1c(SCC(=O)c2cccs2)nc2sc(C)c(C)c2c1=O	nt	nt	nt	-1	19
COC(=O)c1c(-c2cccs2)csc1NC(=O)c1ccc(C)cc1	nt	2	14	nt	nt
CC1(C(=O)OCC(=O)NC(=O)NCc2ccccc2)CC1(Cl)Cl (stereo not drawn)	31*	1	6	-2	0
Nc1nc2c(s1)CCc1c-2cnn1-c1ccccc1	7	-2	6	40*	8
COC(=O)c1nn(-c2ccccc2)c2nnc(Cc3ccc(C)cc3)c(=O)n12	-4	0	0	-4	-7
